The values below come from PubChem BioAssay AID504332 (National Center for Advancing Translational Sciences (NCATS), 2011).

Among all 350,000 compounds or so, about 31,000 (8.9%) were called active. Inconclusive results (about 15%) are left out. The sample holds actives, similar compounds and a random draw of the others, so the mix is not that of the screen. The call rests on the fitted dose curve; in most records, active means well fitted inhibition curve with a large enough effect; inconclusive means small, poorly fitted or top-dose-only effect; inactive means no such curve, though single readings can be large or run the other way.
On the % scale 0 is the no-effect control and ±100 the full control effect; potency means the concentration at half of the fitted maximal effect.

Sequence of Histone-lysine N-methyltransferase EHMT2 (Homo sapiens) (Q96KQ7 913-1193 limits assumed): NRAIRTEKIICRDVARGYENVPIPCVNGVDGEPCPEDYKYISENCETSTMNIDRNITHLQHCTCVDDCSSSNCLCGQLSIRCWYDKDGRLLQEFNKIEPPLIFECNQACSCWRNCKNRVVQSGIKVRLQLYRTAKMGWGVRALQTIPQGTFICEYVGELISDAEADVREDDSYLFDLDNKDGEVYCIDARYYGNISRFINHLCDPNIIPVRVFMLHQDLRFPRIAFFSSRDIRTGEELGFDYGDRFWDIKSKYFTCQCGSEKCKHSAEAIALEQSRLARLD

In this assay the target is Histone-lysine N-methyltransferase EHMT2 (Homo sapiens) (UniProt Q96KQ7). Description: qHTS Assay for Inhibitors of Histone Lysine Methyltransferase G9a. Further: nearly all actives have a fitted effect of over 75% in size. Particulars: G9a H3K9 monomethylation, AlphaScreen, 2 h; series mostly up to 59 µM; activity, negative = inhibition: at the top concentration. An outline of the steps:
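AlphaScreen read-out: biotin-H3K9 peptide (500 nM) methylation by 20 nM enzyme with 20 uM SAM, 2 h at room temperature after 15 min compound preincubation; anti-monomethyl H3K9 antibody plus donor/acceptor beads, 10 min dark.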
(Quantitative high-throughput screening tests each substance at several concentrations.)
For the molecule `CCOc1ccc(Nc2nc(Cl)nc(N3CCN(c4ccc(OC)cc4)CC3)n2)cc1`, the Potency was 12.6 µM (active).

With `CCc1noc(C)c1C(=O)Nc1nc2ccc(OC)cc2s1`, the “activity, negative = inhibition” value is -2.24% [at 12.7 µM] (inactive).

`COc1ccc(Cn2c(=S)[nH]c3cc(C(=O)NCCCN4CCOCC4)ccc3c2=O)cc1`: the Potency is 10 µM (active).

As to `O=C(Cc1ccccc1)Nc1sc2c(c1C(=O)Nc1ccc(Br)cc1)CCC2`, the “activity, negative = inhibition” value is 11.7% (inactive).

`CCn1c(COc2ccc(OC)cc2)nnc1SCC(=O)Nc1cc(OC)ccc1OC`: the “activity, negative = inhibition” value was 7.11% [at 12.7 µM] (inactive).

As for `O=C(NCc1ccccc1Cl)C1CCC(CNc2c(N3CCCCC3)c(=O)c2=O)CC1` (stereo unspecified), the “activity, negative = inhibition” value was 22.5% [at 102 µM] (inactive).

In the case of `Cc1cc(Cl)ccc1OCCCC(=O)Nc1cccc(-n2cnnn2)c1`, the “activity, negative = inhibition” value is -4.08% [at 102 µM] (inactive).

Turning to `Cc1cccc(OCC(=O)NC2CC(C)(C)NC(C)(C)C2)c1`, the “activity, negative = inhibition” value was 5.25% [at 102 µM] (inactive).

In the case of `CCOC(=O)C(Cc1ccc(N)cc1)N1C(=O)c2ccccc2C1=O` (stereo unspecified), the Potency is 50.1 µM (active).

For the molecule `CC(=O)NC12CC3CC(C1)CC(C(=O)N1CCN(S(=O)(=O)c4cccs4)CC1)(C3)C2`, the “activity, negative = inhibition” value was 5.2% [at 12.7 µM] (inactive).

With `O=c1oc2c(CN3CCCCC3)c(O)ccc2c2c1CCCCC2`, the “activity, negative = inhibition” value is 0.621% [at 102 µM] (inactive).

With `CN(C)S(=O)(=O)c1cc(C(=O)Nc2ccn(C)n2)c(Cl)cc1Cl`, the activity, negative = inhibition is 19.1% [at 12.7 µM] (inactive).

In the case of `Cc1ccc(CNS(=O)(=O)CCNC(=O)c2ccccc2)cc1`, the activity, negative = inhibition is 0.106% [at 102 µM] (inactive).

On to `COc1cc(NC(=O)CSc2nc3nc(C)c(Cc4ccc(C)cc4)c(C)n3n2)cc(OC)c1OC`, for which the “activity, negative = inhibition” value is 7.15% (inactive).

With `Cc1ccc(C2Nc3cccc4cccc(c34)N2)cc1`, the Potency was 10 µM (active).

For `CCc1cnc2c(c1SCC(=O)c1ccccc1)c(=O)n(C)c(=O)n2C`, the “activity, negative = inhibition” value is -0.675% (inactive).

For `c1ccc(CC2CCN(c3nc4ccccc4n4cnnc34)CC2)cc1`, the activity, negative = inhibition was 26.6% [at 12.7 µM] (inactive).

With `NC(=O)C1CCN(C(=O)c2cccc(NC(=O)c3nsc4ccccc34)c2)CC1`, the “activity, negative = inhibition” value is 1.5% (inactive).

For the molecule `O=C(CN1CCOCC1)Nc1ccc(NC(=O)CN2CCOCC2)c(Cl)c1`, the activity, negative = inhibition is -22.4% [at 102 µM] (inactive).

Consider `CCN(CC)CCCNC(=O)c1c(O)c2cc(F)cc3c2n(c1=O)C(C)CC3` (stereo unspecified), for which the activity, negative = inhibition was -70% [at 102 µM] (inactive).

Consider `Cn1c(=NC(=O)CSCC(=O)N2CCCCC2)sc2ccccc21`, for which the “activity, negative = inhibition” value was 8% (inactive).

In the case of `O=[N+]([O-])c1ccc(NCCCN2CCOCC2)c(Cl)c1`, the “activity, negative = inhibition” value is 20.5% [at 2.33 µM] (inactive).

Consider `NC(=O)C1CCN(C2OC(=O)c3ccccc32)CC1` (stereo unspecified), for which the activity, negative = inhibition was -5.82% [at 102 µM] (inactive).

Consider `Cc1cccc(N2CCN(C(=O)/C=C/c3ccco3)CC2)c1C`, for which the Potency was 11.2 µM (active).

Consider `COc1ccc(Cl)cc1NC(=O)c1oc(C)nc1C`, for which the “activity, negative = inhibition” value was 10.9% [at 12.7 µM] (inactive).

As for `C=C1c2c(Cl)ccc(O)c2C(O)=C2C(=O)[C@]3(O)C(O)=C(C(N)=O)C(=O)[C@@H](N(C)C)[C@@H]3[C@@H](O)C12` (stereo partly specified), the Potency was 7.94 µM (active).

`CCOc1ccc(C(=O)CCC(=O)Nc2ccncc2)cc1`: the “activity, negative = inhibition” value was -14% [at 12.7 µM] (inactive).

In the case of `Cc1cc(C)cc(NC(=S)NCc2ccc(F)cc2)c1`, the “activity, negative = inhibition” value is -8.23% (inactive).

With `CCN(CC)CCNC(=O)Cn1ncc2c3ccccc3n(Cc3ccccc3C)c2c1=O`, the “activity, negative = inhibition” value is 1.56% (inactive).

Regarding `O=C(CN1CCN(Cc2ccccc2)CC1)Nc1ccc(F)c(F)c1`, the Potency is 7.08 µM (active).

Take `COc1ccc(-c2noc(C(C)NS(=O)(=O)c3ccc(NC(C)=O)cc3)n2)cc1` (stereo unspecified): the “activity, negative = inhibition” value was 22.5% [at 102 µM] (inactive).

Consider `COc1ccc(C(C)(C)C)cc1NC(=O)CCN1C(=O)C2CCCCC2C1=O` (stereo unspecified), for which the “activity, negative = inhibition” value was -24.5% [at 12.7 µM] (inactive).

On to `COc1ccc(NC(=O)c2cnc(Nc3ccc(C)c(Cl)c3)c3ccccc23)cc1OC`, for which the “activity, negative = inhibition” value was 3.97% (inactive).

In the case of `CC1CN(C2CCN(C(=O)COc3ccccc3)CC2)CC(C)O1` (stereo unspecified), the Potency was 8.91 µM (active).

On to `CCN(CC)P(=O)(/C(Cl)=C\Nc1c(C)n(C)n(-c2ccccc2)c1=O)N(CC)CC`, for which the Potency is 31.6 µM (active).

As for `CCOc1ccc(NS(=O)(=O)c2ccc(C(=O)NC3CCN(Cc4ccccc4)CC3)cc2)cc1`, the “activity, negative = inhibition” value was 17.4% [at 2.33 µM] (inactive).

On to `COC(=O)c1ccc(/C=N/OCC(=O)Nc2cc(F)ccc2F)cc1`, for which the activity, negative = inhibition was 16.3% [at 102 µM] (inactive).

With `CCOC(=O)C1(Cc2ccccc2C)CCCN(C(=O)CCc2c(C)noc2C)C1` (stereo unspecified), the “activity, negative = inhibition” value was 65.5% [at 102 µM] (inactive).

For `CCOc1ccc(NC(=O)CN(C)C(=O)CCSc2ccc(F)cc2)cc1OCC`, the “activity, negative = inhibition” value is 21% [at 12.7 µM] (inactive).

Consider `CN1C(=O)c2cccc3c(N)ccc(c23)C1=O`, for which the activity, negative = inhibition is -11.1% [at 2.33 µM] (inactive).

`Cc1c2cnn(-c3ccccc3)c(=O)c2c(C)n1CCCC(=O)N1CCN(C)CC1`: the Potency is 79.4 µM (active).

As to `Cc1ccc(NC2(C#N)C(=O)Nc3ccccc32)cc1` (stereo unspecified), the “activity, negative = inhibition” value is -25.6% [at 2.33 µM] (inactive).

With `Cc1cc(C)cc(-n2c(SCC(=O)NCC3CCCO3)nc3c([nH]c4ccccc43)c2=O)c1` (stereo unspecified), the “activity, negative = inhibition” value is 12% (inactive).

Take `CCc1c(C)sc(NC(=O)/C=C/c2ccc3c(c2)OCO3)c1C(=O)OC`: the “activity, negative = inhibition” value was 88.9% (inactive).

Turning to `CCOc1ccc(C2C(=O)N(C3CCCCC3)CC(=O)N2CCC2=CCCCC2)cc1OC` (stereo unspecified), the “activity, negative = inhibition” value was -15.8% (inactive).

In the case of `CCN(C(=O)CSc1nnnn1-c1ccccc1OC)C1CCS(=O)(=O)C1` (stereo unspecified), the activity, negative = inhibition was -20.6% [at 102 µM] (inactive).
